Screen size: about 97,000 compounds; about 140 (0.14%) were called active. Shown is part of a subset that was picked to be rich in actives. Values without a mark were called inactive.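 The calls were made as follows: active = inhibition above the screen-wide mean inhibition plus 3 SD (cut at about 15% in these data); inactive = the rest.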
molecular target: Ephrin type-B receptor 4 (Homo sapiens) (UniProt P54760); experiment: blockers of EphB4 ligand binding – biochemical, TNYL-RAW peptide probe, fluorescence polarization, primary screen (AID 720); conditions: EphB4 LBD / TNYL-RAW-Alexa532 peptide, at 7 µM, active compounds read high;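 also: 0% = DMSO wells and 100% = excess unlabeled TNYL-RAW peptide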
Sequence (P54760 whole entry, looked up, the tested form may be a part): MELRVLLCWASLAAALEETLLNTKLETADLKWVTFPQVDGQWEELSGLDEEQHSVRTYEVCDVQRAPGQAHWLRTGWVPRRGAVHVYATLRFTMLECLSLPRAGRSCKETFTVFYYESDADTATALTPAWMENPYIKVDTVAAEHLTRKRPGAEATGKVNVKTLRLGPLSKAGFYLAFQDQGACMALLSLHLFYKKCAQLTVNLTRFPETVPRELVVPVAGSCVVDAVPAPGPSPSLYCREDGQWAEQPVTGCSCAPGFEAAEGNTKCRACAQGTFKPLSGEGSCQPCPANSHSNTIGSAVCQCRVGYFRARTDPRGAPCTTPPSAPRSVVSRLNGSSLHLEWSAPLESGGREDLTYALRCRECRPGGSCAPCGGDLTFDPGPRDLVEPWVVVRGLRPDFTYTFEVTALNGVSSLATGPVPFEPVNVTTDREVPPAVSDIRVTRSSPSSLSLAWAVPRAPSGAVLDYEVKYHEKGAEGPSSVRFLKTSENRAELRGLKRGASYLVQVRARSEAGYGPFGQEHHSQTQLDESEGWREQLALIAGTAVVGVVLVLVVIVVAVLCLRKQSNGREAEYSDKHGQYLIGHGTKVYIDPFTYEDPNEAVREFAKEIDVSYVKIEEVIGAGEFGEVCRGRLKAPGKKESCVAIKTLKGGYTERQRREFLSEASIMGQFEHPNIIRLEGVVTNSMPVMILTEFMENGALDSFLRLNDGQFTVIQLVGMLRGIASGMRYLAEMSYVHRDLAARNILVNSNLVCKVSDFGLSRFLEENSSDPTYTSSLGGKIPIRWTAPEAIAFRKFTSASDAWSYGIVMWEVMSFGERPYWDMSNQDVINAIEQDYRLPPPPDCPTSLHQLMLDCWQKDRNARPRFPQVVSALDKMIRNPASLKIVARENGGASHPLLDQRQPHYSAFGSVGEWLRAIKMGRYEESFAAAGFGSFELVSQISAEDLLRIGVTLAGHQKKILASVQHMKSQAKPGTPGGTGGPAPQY

In order of rising inhibition:
1. Oc1ccc(CNc2ccccc2O)cc1  -12.7%
2. CCOc1ccc(NC(=O)CN(C)CC(=O)Nc2cccc(Cl)c2C)cc1OCC  -10.2%
3. Cc1ccccc1OC(=O)Cn1c(C(F)(F)F)nc2ccccc21  -8.85%
4. O=C(Cn1ccc([N+](=O)[O-])n1)NCc1cccs1  -8.7%
5. Cc1ccc(/C=N\n2c(-c3ccccc3)n[nH]c2=S)s1  -7.78%
6. COC(=O)Cc1cc(=O)oc2c(C)c(O)ccc12  -7.76%
7. Cc1cc(Nc2ccccc2)nc(N)n1  -7.64%
8. COc1ccc(/C(O)=C2\C(=O)C(=O)N(Cc3ccco3)C2c2ccc(OC)cc2OC)cc1 (configuration not stated)  -7.3%
9. O=C(COc1ncnc2c(Cl)cc(Cl)cc12)N1CCN(S(=O)(=O)c2ccccc2)CC1  -7.07%
10. CN(C)CCNC(=O)Nc1cccc(Cl)c1Cl  -7%
11. Cc1ccc(-c2nn(-c3ccccc3)cc2/C=N/NC(=O)c2ccc3c(c2)OCO3)cc1  -6.96%
12. O=C(CSC1=Nc2ccccc2C2=NC(CC(=O)NCc3ccco3)C(=O)N12)NCc1ccco1 (configuration not stated)  -6.96%
13. O=c1nc(N2CCOCC2)nc2n1CCO2  -6.76%
14. COC(=O)c1cc(OC)ccc1-c1ccc(OC)cc1  -6.72%
15. CCOC(=O)C1=C(c2ccccc2)O/C(=C(/C(=O)OC)C(F)(F)F)S1  -6.59%
16. O=C1CSC(c2ccc(Cl)cc2)N1 (configuration not stated)  -6.27%
17. N/C(=N\OC(=O)c1cc(-c2ccccc2)nc2ccccc12)c1ccncc1  -5.76%
18. COC(=O)c1ccc(C2C(Oc3ccccc3C)C(=O)N2CCc2ccc(OC)c(OC)c2)cc1 (configuration not stated)  -5.62%
19. COC(=O)Nc1sc2nc(C)cc(C)c2c1-n1cccc1  -5.41%
20. COc1ccc(NC(=O)NC2CC3CCCC(C2)N3Cc2ccccc2)cc1 (configuration not stated)  -5.24%
21. O=C(CNC(=O)c1cc2c(s1)CCC2)Nc1ccccc1Br  -5.12%
22. COC(=O)c1ccccc1OCC(=O)N1CCN(c2ccc(Cl)cc2)CC1  -4.75%
23. CNC(=O)CN1C(=O)c2ccccc2S1(=O)=O  -4.4%
24. CC(C)Oc1ccc(Oc2ccc(C(F)(F)F)cn2)cc1  -4.38%
25. Cc1ccsc1/C=C1\SC(N2CCOCC2)=NC1=O  -4.07%
26. O=S(=O)(Cc1cc(Sc2ccccc2)nc(-c2ccccc2)n1)c1ccccc1  -3.64%
27. CS(=O)(=O)N1CCN(c2cccc(Cl)n2)CC1  -3.22%
28. O=C(Nc1sc2c(c1-c1nc3ccccc3[nH]1)CCCC2)C1CC1  -2.93%
29. CCOC(=O)C1=C(CN2CCc3ccccc32)NC(=O)NC1c1cc(C)ccc1C (configuration not stated)  -2.91%
30. Cc1cc(N)n2nc(-c3ccc(C(C)(C)C)cc3)cc2n1  -2.84%
31. Nc1ccc(C(=O)OCC(=O)NC2CCCc3ccccc32)cc1[N+](=O)[O-] (configuration not stated)  -2.7%
32. CC(C)c1ccc(N2CCN(C(=O)c3ccccc3NC(=O)/C=C(\C(=O)O)c3ccccc3)CC2)cc1  -2.32%
33. COC(=O)c1cccc(N(C(=O)c2ccco2)C(C(=O)NC2CCCC2)c2ccco2)c1 (configuration not stated)  -2.29%
34. CCCc1nnc(NC(=O)c2cccs2)s1  -2.26%
35. C=CCNC(=O)c1sc(SC)cc1-c1ccc(Cl)cc1  -2.13%
36. NC(=O)C1(N2CCCCC2)CCN(C(=S)Nc2ccc(Cl)cc2)CC1  -1.72%
37. COc1ccc(/C=C(/NC(=O)c2ccc(C)cc2)c2nc3ccccc3[nH]2)cc1OC  -1.55%
38. ONC(=Nc1ccc(Cl)cc1)c1ccccc1Cl  -1.3%
39. O=C(COC(=O)c1ccccc1NC(=O)c1ccco1)Nc1ccc2c(c1)OC(F)(F)O2  -1.26%
40. Cc1ccc(NC(=O)C(C)c2cccc(C(=O)c3ccccc3)c2)cc1 (configuration not stated)  -1.1%
41. CCOC(=O)c1ccc2c(c1)nc(C)n2CC  -0.83%
42. Cc1cc2nc(C)n(CCCNC(=O)Nc3ccccc3)c2cc1C  -0.81%
43. COc1ccc(C(=O)OCC(=O)NCC2CCCCC2)cc1S(=O)(=O)N1CCCc2ccccc21  -0.59%
44. Cc1cccc(NC(=O)c2ccc(OCC(=O)NCc3ccccc3)cc2)c1C  0.02%
45. CN1/C(=c2/s/c(=C3/C(=O)N(c4ccccc4)NC3=Nc3ccccc3)n(C)c2=O)C(C)(C)c2ccccc21  0.36%
46. CC(=O)c1cccc(NC(=O)N2CCCC2C(=O)NCCc2ccccc2)c1 (configuration not stated)  0.44%
47. Cc1ccc(NC(=S)N/N=C2/CCCc3c(C)cc(C)cc32)cc1  0.47%
48. CC(C)CC(N=C1NC(C)(C)Cc2ccccc21)C(=O)O (configuration not stated)  0.51%
49. C=CCOc1c2ccc(C(=O)N(CC)c3ccc(OC)cc3)cc2nn1C  0.66%
50. NC(=O)COc1ccc(/C=N/NC(=O)C2CCCN2S(=O)(=O)c2ccc(Cl)cc2)cc1 (configuration not stated)  0.72%
51. O=C(COc1ccc(Cl)cc1)N1CCN(S(=O)(=O)c2ccc(Cl)cc2)CC1  0.78%
52. Cc1ccc(NC2(C#N)C(=O)Nc3ccccc32)cc1 (configuration not stated)  0.9%
53. O=C(N/N=C\c1cccc(Br)c1)c1ccccc1-n1cccc1  1.13%
54. Clc1ccc(COn2c(-c3ccc(Cl)cc3Cl)nc3ncccc32)cc1  1.17%
55. Cc1ccc(NC(=O)CSCC(=O)N2CCOCC2)cc1  1.18%
56. Cc1cccc(NC(=S)Nc2ccc(Br)cc2)c1  1.26%
57. Cc1ccc(C(=O)c2c(NC(=O)c3ccncc3)sc3c2CCCC3)cc1  1.3%
58. COc1cc(C)c(C(C)C)cc1S(=O)(=O)n1ccnc1  1.74%
59. O=C(NCCc1ccccn1)c1cc(C(=O)C2CCCCC2)c[nH]1  1.78%
60. O=C(COC(=O)c1n[nH]c2ccccc12)NCc1ccccc1  1.83%
61. Cn1cnc([N+](=O)[O-])c1Nc1ccccc1O  2.1%
62. O=C(Nc1ccccc1[N+](=O)[O-])C1C(c2ccccc2)=C1c1ccccc1  2.26%
63. CN(C)Cc1ccccc1C1(O)c2ccccc2CSc2ccccc21 (configuration not stated)  2.27%
64. O=[N+]([O-])c1ccccc1/C=N/n1c(COc2ccccc2)n[nH]c1=S  2.36%
65. COC(=O)/C(=C\Nc1ccccc1)NC(=O)c1ccc(Cl)cc1Cl  2.49%
66. CCCc1nc2sc3c(c2c(=O)n1NC(=O)CCCl)CCCC3  2.57%
67. CCOc1ccc(Nc2nc(Cc3nnc(SCC(=O)c4ccc(C)cc4)o3)cs2)cc1  2.63%
68. CC(C)CNC(=O)CC(c1ccccc1)c1c(O)ccc2ccccc12 (configuration not stated)  2.89%
69. OC(COCCC12CC3CC(CC(C3)C1)C2)CN1CCCCC1 (configuration not stated)  2.92%
70. Cc1cccc(N2CCN(C(=O)CN(C)S(=O)(=O)c3ccc4c(c3)CCC(=O)N4)CC2)c1C  3.05%
71. CC(C)(C)n1nnnc1C(c1ccc(Cl)cc1)N1CCSCC1 (configuration not stated)  3.05%
72. CCCOC(=O)c1[nH]c2c(c1C)C(=O)CC(c1cccs1)C2 (configuration not stated)  3.13%
73. C/C(=N\NC(=O)c1nc(C)cc(C)n1)c1ccccc1  3.33%
74. O=C(COC(=O)c1ccc(S(=O)(=O)N2CCc3ccccc3C2)cc1)NC(=O)NCc1ccco1  3.64%
75. CC(=O)c1cccc(NC(=O)N2CCCC2C(=O)NCCC(C)C)c1 (configuration not stated)  3.74%
76. CCC(C)(C(=O)NC1CCCCC1)N(C)C(=O)c1ccc2c(c1)OCO2 (configuration not stated)  3.83%
77. c1ccc(-c2nc(NCc3ccco3)c3ccccc3n2)cc1  4.23%
78. O=C(Nc1cccn(Cc2c(Cl)cccc2Cl)c1=O)c1ccc(Cl)cc1  4.57%
79. CC1CCC2(CC1)NC(=O)N(CC(=O)c1cccn1C)C2=O (configuration not stated)  4.98%
80. COc1ccc(OCCCC(=O)Oc2ccc(OC)cc2)cc1  5.05%
81. COc1cccc2c1OCC1COc3c(c(=O)n(C)c(=O)n3C)C21 (configuration not stated)  5.25%
82. Nn1c(Cc2cccc3ccccc23)nnc1SCC(=O)N1CC(=O)Nc2ccccc21  5.41%
83. O=C1c2ccccc2C(=O)N1CCCc1nc(-c2ccccc2)no1  5.53%
84. Cc1[nH]n(-c2ccccc2)c(=O)c1CCOC(=O)c1ccc(C(F)(F)F)cc1  5.95%
85. O=c1c2ccccc2nc2n1C1(CCCCC1)Cc1ccccc1-2  6.44%
86. CCCCNC(=O)CSc1nc2n[nH]c(C)c2c(=N)n1-c1cccc(Cl)c1C  6.52%
87. CCn1nc(C)c(NC(=O)/C=C/c2ccc(OC)c(COc3ccc(Br)cc3)c2)c1C  7.03%
88. Cc1cccc(C)c1NC(=O)CCS(=O)(=O)c1cccc2nsnc12  7.08%
89. CCOC(=O)c1c(NC(=O)CCCN2CCOCC2)sc2c1CC(C)(C)OC2  7.6%
90. Cc1nc(NNC(=O)c2ccccc2)cc(-c2ccccc2)n1  8.09%
91. CCN1CCC(=NNC(=O)c2ccc(C)c([N+](=O)[O-])c2)CC1  8.39%
92. Cc1ccc2c(Cl)c(C(=O)NCCCn3ccnc3)sc2c1  8.67%
93. Cc1ccc2c(c1)-c1c(ssc1=S)C(C)(C)N2C(=O)CN1C(=O)c2ccccc2C1=O  10.6%

In the case of `CN(C)c1nc2n(c(=O)n1)CCO2`, the inhibition is reported as 17.6% (active).
In the case of `CCCc1nnc(NC(=O)CN2C(=O)c3ccccc3S2(=O)=O)s1`, the inhibition is reported as 18.1% (active).
For `CCC1CCCCN1C(=O)Nc1cccc(NC(=O)N2CCCCC2CC)c1` (configuration not stated), the inhibition was 16.1% (active).
`Oc1ccccc1/C=N/n1c(-c2cccs2)n[nH]c1=S` was tested, and the inhibition was 15.8% (active).

From PubChem BioAssay AID720 (The Scripps Research Institute Molecular Screening Center, 2007)
